Screens (PubChem)
HCV inhibitor: blocks hepatitis C virus; Huh7.5.1 HCVcc-Cre infection, luciferase reporter, 44 h; Potency, µM (highest dose often 41.8 µM), without a hit: at the top dose activity change, negative = inhibition, hits mostly inhibitors; hit rate 3.4% among 340,000; also: % is scaled to controls: 0 for no effect and ±100 for the full control effect
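1,000 cells/well; 4 h culture; + compound; + HCVcc-Cre (~0.5 moi); 44 h; luciferase substrate, RT 15 min; read 15 sec.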
Pf growth 96h: inhibits malaria parasite growth, 96 h. P. falciparum luciferase reporter growth, 96 h. Potency, µM (titrated, usually from 28.7 µM), for the others: top-dose activity change, negative = inhibition, usual class: inhibitors. hit rate 6.9% among 320,000. AID 504834; also: % is scaled to controls: 0 for no effect and ±100 for the full control effect
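P. falciparum expressing integrated firefly luciferase grown in erythrocytes (2% hematocrit, 0.05% parasitemia final) with compounds for 96 hours at 37 C, 5% CO2. Growth inhibition read as loss of luminescence after adding luciferase detection reagent.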
Pf growth 48h: P. falciparum growth inhibition at 48 hours (one generation) | P. falciparum luciferase growth in erythrocytes, 48 h | Potency, µM (doses to about 28.7 µM), inactives show at the top dose activity change, negative = inhibition, hits mostly inhibitors | hit rate 5.9% among 310,000 | AID 504832; also: % is scaled to controls: 0 for no effect and ±100 for the full control effect
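First compound was added to culture medium, then infected red cells at 0.1% parasitemia and 2% hematocrit (final). After incubation at 37 C under 5% CO2, luciferase detection reagent was dispensed and light output recorded.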
VACV mCherry inh: vaccinia inhibition (mCherry reporter) | hit rate 0.63% among 310,000 | Potency, µM (doses to about 36.5 µM), for the others: at the highest dose activity change, negative = inhibition, most hits filed as inhibitors | AID 720579 | Vaccinia virus mCherry reporter infection, fluorescence; calls by dose curve; tested in A549 cells; also: % is scaled to controls: 0 for no effect and ±100 for the full control effect; nearly all actives have a fitted effect of over 35% in size
NS1 function inh: inhibitors of influenza NS1 protein function; hit rate 0.4% among 270,000; AID 2326; Potency, µM (doses to about 46.1 µM), for inactives: top-dose activity, positive = more growth; calls by dose curve; also: actives are rising curves; nearly all actives have a fitted effect of over 50% in size
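OD600 was taken as the measure of yeast growth restored by compound in an NS1-expressing S. cerevisiae strain. Cells had been washed out of glucose medium and diluted 1:100 into galactose -URA medium, pH 6.0.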
Vaccinia Venus: inhibitors of vaccinia virus (Venus reporter) | hit rate 0.46% among 330,000 | Vaccinia virus Venus reporter expression, fluorescence | AID 720580 | Potency, µM (top dose mostly 36.5 µM), inactives show top-dose activity change, negative = inhibition, actives largely listed as inhibitors; calls by dose curve; tested in A549 cells; also: % is scaled to controls: 0 for no effect and ±100 for the full control effect; nearly all actives have a fitted effect of over 30% in size
Numbers without * were called inactive; [ ] = another dose, or the depositor's remark. Shown are actives, neighbours in structure and some others; about 11% of the full set was active somewhere. Unless noted, calls follow the shape of the dose curve; as a rule, active = well fitted inhibition curve with a large enough effect; inconclusive = small, poorly fitted or top-dose-only effect, or another doubt; inactive = no such curve, though single readings can be large or run the other way. Potency is read from the fitted curve at half-maximal effect.

CC(Oc1ccc(Br)cc1)C(=O)Nc1cc(Cl)ccc1N1CCN(C)CC1 (stereo not drawn) was read as HCV inhibitor inconclusive, Pf growth 96h 11.7µM*, Pf growth 48h 11.7µM*, VACV mCherry inh -14.7% and Vaccinia Venus -10.8%.
`Cc1nn(-c2ccccc2)c(C)c1/C=N/NC(=O)c1cc(-c2ccccc2)n[nH]1` gave HCV inhibitor inconclusive, Pf growth 96h 9.28µM*, Pf growth 48h 14.7µM*, VACV mCherry inh -9.7%, NS1 function inh 3.7% and Vaccinia Venus -26.4%.
Screening COc1ccc(Cl)cc1NC(=O)CC1S/C(=N/N=C2CCCCCC2)NC1=O (stereo not drawn) returned HCV inhibitor -16.4%, Pf growth 96h 13.1µM*, Pf growth 48h inconclusive and NS1 function inh inconclusive.
Screening COc1ccc(CCNC(=O)c2cc3sc(Cl)cc3n2C)cc1OC returned HCV inhibitor inconclusive, Pf growth 96h 9.28µM*, Pf growth 48h -14.8%, VACV mCherry inh inactive, NS1 function inh -48.0% and Vaccinia Venus -10.2%.
`Cn1c(=O)c2c(SCC(=O)NCc3ccco3)nc(-c3ccccc3Cl)nc2n(C)c1=O` gave HCV inhibitor inconclusive, Pf growth 96h inconclusive, Pf growth 48h inconclusive, VACV mCherry inh -1.0%, NS1 function inh 22.5% and Vaccinia Venus -10.2%.
For N#Cc1ccc(OCC(O)CN2CCC(C(O)(c3ccccc3)c3ccccc3)CC2)cc1 (stereo not drawn) the results were HCV inhibitor 10µM*, Pf growth 96h inconclusive, Pf growth 48h inconclusive, VACV mCherry inh inactive, NS1 function inh -7.6% and Vaccinia Venus -18.3%.
For CCN(c1ccccc1C(=O)O)S(=O)(=O)c1cccc2nsnc12 the results were HCV inhibitor 4.2%, Pf growth 96h 5.5%, Pf growth 48h 26.6%, VACV mCherry inh inactive, NS1 function inh 4.9% and Vaccinia Venus -20.0%.
For COc1cc(C(=O)Nc2sc(C)c(C)c2C(=O)O)cc(OC)c1OC the results were HCV inhibitor -7.4%, Pf growth 96h 22.7%, Pf growth 48h 10.0%, VACV mCherry inh inactive, NS1 function inh 3.4% and Vaccinia Venus -8.3%.
`CCCc1ccc(Oc2c(-c3ccc(O)c(C)c3O)n[nH]c2C)cc1` gave HCV inhibitor inconclusive, Pf growth 96h inconclusive, Pf growth 48h 59.1% and NS1 function inh -111.2%.
O=C(NC12CC3CC(CC(C3)C1)C2)c1ccc([N+](=O)[O-])o1 was read as HCV inhibitor -4.7%, Pf growth 96h inconclusive, Pf growth 48h 5.22µM* and NS1 function inh -84.2%.
`C[n+]1cccc(C2C(C#N)=C(N)Oc3c2ccc2ccccc32)c1` (stereo not drawn) gave HCV inhibitor 4.2%, Pf growth 96h inconclusive, Pf growth 48h 0.294µM*, VACV mCherry inh inactive[7.34 µM], NS1 function inh 6.2% and Vaccinia Venus -3.0%[7.34 µM].
For Cc1ccc2nc3c(cc(C(=O)NCC4CCCO4)n3C)c(=O)n2c1 (stereo not drawn) the results were HCV inhibitor -2.4%, Pf growth 96h 16.5%, Pf growth 48h 27.6% and NS1 function inh -1.0%.
COc1ccc(NC(=O)Nc2cccc(C(F)(F)F)c2)cn1 was read as HCV inhibitor inconclusive, Pf growth 96h inconclusive, Pf growth 48h 13.1µM*, VACV mCherry inh inconclusive, NS1 function inh -22.9% and Vaccinia Venus inconclusive.
`CCOC(=O)c1[nH]c2c(c1-c1ccccc1)C(=O)CC(c1ccc(OCC)cc1)C2` (stereo not drawn) gave HCV inhibitor 0.4%[8.37 µM], Pf growth 96h 10.4µM*, Pf growth 48h 1.3% and NS1 function inh 6.1%.
Screening CCCCN1c2cc(C)c(O)cc2C(C(=O)OCC)C1C (stereo not drawn) returned HCV inhibitor inconclusive, Pf growth 96h 45.7%, Pf growth 48h 2.08µM* and NS1 function inh -6.4%.
`CCc1nnc(NC(=O)CSc2nc3c(cc2C#N)CCC3)s1` gave HCV inhibitor -14.2%, Pf growth 48h 135.2%, VACV mCherry inh -23.5%, NS1 function inh 4.0% and Vaccinia Venus -17.5%.
For CCOC(=O)N1CCC(n2c(SCC(=O)NCCC3=CCCCC3)nc3ccccc3c2=O)CC1 the results were HCV inhibitor inconclusive, Pf growth 96h inconclusive, Pf growth 48h 9.28µM* and NS1 function inh -66.6%.
Screening Cc1ccc(C(O)(C(=O)NNc2ccccn2)c2ccc(C)cc2)cc1 returned HCV inhibitor -17.1%, Pf growth 96h inconclusive, Pf growth 48h -15.5%, VACV mCherry inh -1.6%, NS1 function inh -0.5% and Vaccinia Venus -5.3%.
Cc1ccc(-n2c(SCC(=O)N3CCN(c4ccccn4)CC3)nnc2N2CCCC2)cc1 was read as HCV inhibitor 11.5%, Pf growth 96h 8.28µM*, Pf growth 48h 9.28µM*, VACV mCherry inh -1.9% and Vaccinia Venus -12.7%.
`O=C1C(c2cc(=O)c3ccccc3[nH]2)=C(O)c2ccccc21` gave HCV inhibitor 8.1%, Pf growth 96h -22.3%, Pf growth 48h -9.1%, VACV mCherry inh inconclusive, NS1 function inh 10.8% and Vaccinia Venus inconclusive.
For O=C(Nc1ccc(Cl)cn1)c1ccc(Oc2ccccc2)cc1 the results were HCV inhibitor inconclusive, Pf growth 96h inconclusive, Pf growth 48h 90.4%, VACV mCherry inh inactive, NS1 function inh -29.1% and Vaccinia Venus -24.8%.
For CN=c1scc(C)n1/N=C/c1ccc(O)cc1 the results were HCV inhibitor inconclusive, Pf growth 48h 206.3%, NS1 function inh -31.5% and Vaccinia Venus -13.8%.
For O=C(NCCOC(=O)c1cccs1)c1cccnc1 the results were HCV inhibitor 19.3%, Pf growth 96h inconclusive, Pf growth 48h 28.3%, NS1 function inh -48.4% and Vaccinia Venus 0.5%.
Screening OCCC1CN(Cc2nc3ccc(F)cc3[nH]2)CCN1C1CCCC1 (stereo not drawn) returned HCV inhibitor -7.7%, Pf growth 96h 2.6%, Pf growth 48h 10.7%, VACV mCherry inh -14.1%[7.34 µM], NS1 function inh -0.3% and Vaccinia Venus -1.5%[7.34 µM].
For C/C=C(/C)C(=O)O[C@@H]1c2c(ccc3ccc(=O)oc23)OC(C)(C)[C@@H]1OC(=O)/C(C)=C\C the results were HCV inhibitor 22.4µM*, Pf growth 96h 6.57µM*, Pf growth 48h 6.57µM*, VACV mCherry inh -19.9%, NS1 function inh 20.4% and Vaccinia Venus -29.9%.
Screening COCCNC(=O)CNC(c1ccccc1)c1ccccc1 returned Pf growth 96h 10.8% and Pf growth 48h 9.0%.
For COc1cc(OC)cc(-c2c(-c3cccs3)c3cc(-c4ccc(SC)cc4)ccc3n2C)c1 the results were HCV inhibitor 0.1%, Pf growth 96h 2.08µM*, Pf growth 48h -78.5%, VACV mCherry inh inconclusive and Vaccinia Venus -15.2%.
`COc1ccccc1CNn1c(-c2cccc(C)c2)nc2ccccc2c1=O` gave HCV inhibitor inconclusive, Pf growth 96h 11.7µM*, VACV mCherry inh -8.2%, NS1 function inh -10.7% and Vaccinia Venus -5.7%.
